G9a inh: qHTS Assay for Inhibitors of Histone Lysine Methyltransferase G9a; G9a H3K9 monomethylation, AlphaScreen, 2 h; Histone-lysine N-methyltransferase EHMT2 (Homo sapiens), Q96KQ7; Potency, µM (top dose mostly 102 µM), without a hit: at the highest dose activity, negative = inhibition, hits mostly inhibitors; 350,000 tested, 8.8% active; further: potency means the concentration at half of the fitted maximal effect; on the % scale 0 is the no-effect control and ±100 the full control effect; nearly all actives have a fitted effect of over 75% in size
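AlphaScreen detection with an anti-monomethyl H3K9 antibody quantified product after a 2 h room-temperature reaction containing 500 nM biotinylated H3K9 peptide, 20 µM SAM and 20 nM enzyme, which had been preincubated 15 min with compound.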
HP1b binding inh: HTS for Inhibitors of HP1-beta Chromodomain Interactions with Methylated Histone Tails; 390,000 tested, 0.56% active; AID 540317, 2011; Chromobox protein homolog 1 (Homo sapiens), P83916; Potency, µM (titrated, usually from 114 µM), for inactives: at the highest dose activity change, negative = inhibition, usual class: inhibitors; AlphaScreen HP1-beta / biotin-H3K9me3 peptide binding; further: potency means the concentration at half of the fitted maximal effect; nearly all actives have a fitted effect of over 70% in size
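HP1-beta protein (50 nM final) preincubated 30 min at room temperature with biotinylated H3(1-18)K9me3 peptide (50 nM) in PBS pH 7.4, 0.01% Tween-20, then compound added for 30 min. AlphaScreen streptavidin donor/nickel chelate acceptor beads (10 ug/mL final), 30 min dark, luminescence read.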
BAZ2B inh: qHTS Assay for Inhibitors of BAZ2B. Bromodomain adjacent to zinc finger domain protein 2B (Homo sapiens), Q9UIF8. AlphaScreen BAZ2B-H3K14Ac peptide displacement. Potency, µM (highest dose often 114 µM), for the others: at the top dose activity change, negative = inhibition, usual class: inhibitors. 360,000 tested, 4.4% active; further: potency means the concentration at half of the fitted maximal effect; on the % scale 0 is the no-effect control and ±100 the full control effect; nearly all actives have a fitted effect of over 60% in size
Target sequence (Q9UIF8 whole entry, looked up, the tested form may be a part): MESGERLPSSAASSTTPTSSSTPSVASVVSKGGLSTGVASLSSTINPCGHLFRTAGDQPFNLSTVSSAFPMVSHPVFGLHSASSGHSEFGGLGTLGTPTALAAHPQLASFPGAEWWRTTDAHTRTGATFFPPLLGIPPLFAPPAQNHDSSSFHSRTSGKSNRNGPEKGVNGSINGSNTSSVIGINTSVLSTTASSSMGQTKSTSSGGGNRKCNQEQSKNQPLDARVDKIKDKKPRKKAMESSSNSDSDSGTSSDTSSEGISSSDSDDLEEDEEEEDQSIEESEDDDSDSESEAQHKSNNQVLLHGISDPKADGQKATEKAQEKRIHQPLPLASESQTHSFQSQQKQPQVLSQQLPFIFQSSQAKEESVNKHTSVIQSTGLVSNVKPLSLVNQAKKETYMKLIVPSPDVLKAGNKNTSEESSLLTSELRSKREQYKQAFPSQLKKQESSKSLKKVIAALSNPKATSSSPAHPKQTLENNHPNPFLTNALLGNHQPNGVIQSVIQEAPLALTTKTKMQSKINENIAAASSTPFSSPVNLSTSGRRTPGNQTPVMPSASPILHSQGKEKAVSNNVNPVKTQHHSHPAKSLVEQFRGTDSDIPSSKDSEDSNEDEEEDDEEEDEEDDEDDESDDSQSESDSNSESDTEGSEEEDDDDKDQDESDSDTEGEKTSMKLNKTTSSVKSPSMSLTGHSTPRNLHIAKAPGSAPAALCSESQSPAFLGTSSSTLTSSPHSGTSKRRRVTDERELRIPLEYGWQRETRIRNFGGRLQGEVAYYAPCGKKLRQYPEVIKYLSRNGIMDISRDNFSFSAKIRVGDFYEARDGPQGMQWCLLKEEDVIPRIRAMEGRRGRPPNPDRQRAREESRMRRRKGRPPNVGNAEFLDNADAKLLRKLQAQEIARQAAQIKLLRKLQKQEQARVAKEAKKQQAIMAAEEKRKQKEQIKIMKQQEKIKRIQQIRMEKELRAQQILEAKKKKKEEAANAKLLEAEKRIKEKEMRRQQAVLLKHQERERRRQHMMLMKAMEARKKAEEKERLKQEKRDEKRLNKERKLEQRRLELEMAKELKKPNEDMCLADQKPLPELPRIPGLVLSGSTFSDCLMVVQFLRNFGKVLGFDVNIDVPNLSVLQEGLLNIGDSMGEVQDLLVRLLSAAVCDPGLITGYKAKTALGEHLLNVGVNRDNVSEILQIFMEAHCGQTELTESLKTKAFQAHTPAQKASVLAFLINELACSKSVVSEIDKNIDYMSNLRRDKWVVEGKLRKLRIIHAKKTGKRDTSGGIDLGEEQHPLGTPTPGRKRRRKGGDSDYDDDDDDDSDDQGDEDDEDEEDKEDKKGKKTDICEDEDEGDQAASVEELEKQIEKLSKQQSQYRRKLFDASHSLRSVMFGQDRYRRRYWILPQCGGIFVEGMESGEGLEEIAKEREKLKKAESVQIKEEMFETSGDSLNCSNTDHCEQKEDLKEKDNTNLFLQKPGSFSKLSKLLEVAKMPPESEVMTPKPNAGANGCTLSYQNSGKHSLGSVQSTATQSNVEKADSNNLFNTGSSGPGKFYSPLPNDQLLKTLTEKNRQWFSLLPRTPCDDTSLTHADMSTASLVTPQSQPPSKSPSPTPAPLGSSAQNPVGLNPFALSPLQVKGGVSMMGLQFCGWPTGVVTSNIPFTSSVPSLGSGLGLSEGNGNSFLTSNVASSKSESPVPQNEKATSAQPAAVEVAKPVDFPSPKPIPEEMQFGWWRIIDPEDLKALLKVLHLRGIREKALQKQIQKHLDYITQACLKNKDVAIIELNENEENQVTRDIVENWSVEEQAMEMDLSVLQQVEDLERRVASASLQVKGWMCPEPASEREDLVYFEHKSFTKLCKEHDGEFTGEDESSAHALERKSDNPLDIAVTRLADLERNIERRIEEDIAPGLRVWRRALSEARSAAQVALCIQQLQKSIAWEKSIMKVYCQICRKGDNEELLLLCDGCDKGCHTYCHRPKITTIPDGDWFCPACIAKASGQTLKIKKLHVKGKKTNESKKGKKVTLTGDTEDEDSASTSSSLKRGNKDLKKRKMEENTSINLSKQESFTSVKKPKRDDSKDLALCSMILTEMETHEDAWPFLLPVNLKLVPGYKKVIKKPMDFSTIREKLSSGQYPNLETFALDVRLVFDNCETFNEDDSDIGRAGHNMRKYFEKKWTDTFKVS
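BAZ2B 50 nM plus b-H3(5-23)K14Ac 50 nM, PBS pH 7.4/0.01% Tween-20, 30 min RT; compound added (max 110 uM), 30 min RT; streptavidin donor/Ni-chelate acceptor beads 10 ug/mL final, 20 min dark; AlphaScreen read.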
CtBP-E1A blk: qHTS Assay for Inhibitors of the CtBP/E1A Interaction | CtBP / adenovirus E1A interaction (AlphaScreen) | AlphaScreen GST-E1A/His-CtBP binding, 1536-well; stronger effect = lower value | activity change, % (no concentration beside the values) | 340,000 tested, 0.49% active | AID 651724, 2012; in the data active means activity change below about -65%; inconclusive means mostly about -30% to -63%; further: on the % scale 0 is the no-effect control and ±100 the full control effect
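Homogeneous bead-based format: GST-tagged E1A captured on glutathione donor beads, His-tagged CtBP on nickel acceptor beads; compounds precede bead addition by 2 h at 37 °C.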
Six1-Eya2 blk: qHTS Assay for Inhibitors of the Six1/Eya2 Interaction; Homeobox protein SIX1 (Homo sapiens) + Protein phosphatase EYA2 (Homo sapiens), …; AlphaScreen GST-Six1/His-Eya2 binding, biochemical; stronger effect = lower value; activity change, % (test concentration not listed); 360,000 tested, 0.56% active; AID 651725, 2012; in the data active means activity change below about -65%; inconclusive means mostly about -30% to -63%; further: on the % scale 0 is the no-effect control and ±100 the full control effect
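GST-Six1 + His-Eya2 (5X stock: 250/500 nM); Tris pH 8.0, 300 mM NaCl, 0.05% BSA, 0.02% Tween 20; GSH donor/Ni acceptor beads; 1 h 37 °C dark; AlphaScreen readout.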
JMJD2A Tudor: qHTS Assay for Inhibitors of JMJD2A-Tudor Domain; Potency, µM (top dose mostly 114 µM), inactives show top-dose activity change, negative = inhibition, actives largely listed as inhibitors; Lysine-specific demethylase 4A (Homo sapiens), O75164; 390,000 tested, 4.4% active; AlphaScreen JMJD2A-Tudor / H3K4me3 peptide binding; further: potency means the concentration at half of the fitted maximal effect; on the % scale 0 is the no-effect control and ±100 the full control effect; nearly all actives have a fitted effect of over 50% in size
* marks the source's active call; other numbers are inactive results; ? = inconclusive; / = no result shown; [ ] = remark or other dose. Sampled rows, rich in hits. Any-hit rate of the full collection: about 10%. Unless noted, the call rests on the fitted dose curve; in most records, active means well fitted inhibition curve with a large enough effect; inconclusive means small, poorly fitted or top-dose-only effect; inactive means no such curve, though single readings can be large or run the other way.

SMILES | G9a inh | HP1b binding inh | BAZ2B inh | CtBP-E1A blk | Six1-Eya2 blk | JMJD2A Tudor
S=C(NC1CCCCC1)N1CCn2cccc2C1c1ccncc1 (stereo unspecified) | ? | -8% | 50µM* | -15 | -5 | -19%
Cc1cc(NS(=O)(=O)c2cn(C)c(C)n2)ccc1Br | -6%[59 µM] | 21%[57 µM] | 0% | / | / | -5%
O=C(COC(=O)/C=C/C(=O)N1CCN(c2ccccc2)CC1)NC(c1ccccc1)c1ccccc1 | ? | 22% | 45µM* | 4 | -9 | -30%
COc1cccc(/C=C2/SC(=S)N(CC(=O)Nc3nnc(C)s3)C2=O)c1 | -6% | 35% | -6% | -9 | 7 | -18%
CCc1ccc2oc(-c3cccc(NC(=O)c4ccc(-c5cccc([N+](=O)[O-])c5)o4)c3)nc2c1 | ? | 18% | ? | / | / | -22%
S=c1[nH]nc(Cc2noc3ccccc23)n1-c1ccccc1 | 2.8µM* | 19% | 0% | -5 | -14 | 11µM*
COc1cc(C(=O)OCC(=O)Nc2ccc(N3CCOCC3)cc2)ccc1OCC(C)C | 6.3µM* | 24% | 1% | 9 | -1 | 13%
O=C(O)c1ccc(Cl)c(S(=O)(=O)N(Cc2ccccc2)c2ccc(Cl)cc2)c1 | 50µM* | 17% | -23% | -18 | -5 | -17%
CC1(C(=O)NS(=O)(=O)c2ccc3ccccc3c2)CCN1C(=O)CC1CCCCC1 (stereo unspecified) | / | / | / | 5 | 18 | /
C=CC(=O)N1c2ccccc2Sc2ccc(NC(=O)OCC)cc21 | / | 3% | / | 4 | 9 | -5%
Clc1ccc(OCCn2cnc(Cl)c2Cl)cc1 | 50µM* | ? | ? | -22 | -4 | -31%
CC(=O)c1cc(NC(=O)c2ccc(C)cc2)c(=O)oc1/C=C/N(C)C | -40%[12.7 µM] | 19% | 1% | 19 | 10 | -20%
CCOC(=O)c1c(C)c(-c2ccccc2)n(CC(=O)Nc2cccc(F)c2)c1C | 2%[59 µM] | 2% | -6% | / | / | -20%
CCOC(=O)c1c(NC(=O)/C=C/c2ccc(C)o2)sc(C)c1C | 8.9µM* | ? | -2% | 13 | 15 | -12%
Cc1cc2cc(C)c3nnc(SCC(=O)N4CCc5ccccc54)n3c2cc1C | -11%[0.0925 µM] | / | 8% | / | / | /
C#CCOCCOCCOCCNc1nc(N2CCN(C(=O)C([C@@H](C)CC)n3cc(C(N)COC(=O)C(F)(F)F)nn3)CC2)nc(N2CCN(C(=O)[C@H](CCC(=O)O)n3cc(C(N)CC(C)C)nn3)CC2)n1 (stereo partly specified) | / | 42% | / | / | -5 | 63µM*
COc1ccc(Nc2nc(N3CCCC3)c3ccccc3n2)cc1 | -42%[12.7 µM] | ? | ? | ? | -28 | 45µM*
CCN(CC)CCCNC(=O)C1CCN(S(=O)(=O)CC)CC1 | -4%[59 µM] | 12% | 6% | / | / | -14%
COc1cc(/C=N/NC(=O)c2ccncc2)cc2c1OCO2 | -1% | 24% | -1% | -3 | -10 | -9%
COc1ccccc1C(=O)NN(C)C1=NS(=O)(=O)c2ccccc21 | 14% | 26% | 13% | 0 | 2 | 5%
Cn1c2ccccc2c2nnc(SCCN3CCOCC3)nc21 | 50µM* | 63% | -1% | -12 | -5 | -12%
CCC(=O)N(Cc1cc(=O)[nH]c2ccccc12)c1ccccc1C | 45µM* | ? | -11% | -2 | 1 | -24%
O=C(CSc1nnc(-c2ccccc2)n1-c1ccc(Cl)cc1)NC1CCS(=O)(=O)C1 (stereo unspecified) | 20%[59 µM] | 8% | -1% | 5 | 3 | -11%
CN(CP(=O)(O)CN(C)S(C)(=O)=O)S(C)(=O)=O | -45%[12.7 µM] | 9% | 89µM* | -3 | 13 | 50µM*
CC(C)(C)N(NS(=O)(=O)c1ccc(F)cc1)c1ccccc1 | 8.9µM* | 27% | 7% | 7 | 12 | ?
SMILES | G9a inh | HP1b binding inh | BAZ2B inh | CtBP-E1A blk | Six1-Eya2 blk | JMJD2A Tudor
Cc1ccc(C(=O)NCCCNC(=O)c2ccccc2F)cn1 | 5% | 15% | 0% | 1 | -2 | -14%
Cc1[nH]c(=O)[nH]c(=O)c1/C=N/NC(=O)[C@@H](N)CC(C)C | ? | 39% | 50µM* | -23 | -87* | ?
O=C(NCc1ccco1)C1CCN(c2nc3ccccc3n2Cc2ccc(F)cc2)CC1 | 79µM* | -6% | ? | -2 | -3 | ?
COc1cc2c(cc1OC)/C(=C/C(=O)c1ccccc1F)NCC2 | 56µM* | ? | ? | -30 | -26 | ?
CCN(CC)CCNc1ncnc2c1sc1nc(N3CCCC3)c3c(c12)CC(C)(C)OC3 | ? | ? | 45µM* | -25 | -15 | ?
O=C1CC(NS(=O)(=O)c2ccccc2)CN1c1ccc2c(c1)OCCO2 (stereo unspecified) | 3% | 8% | 12% | 4 | 3 | -15%
C=CCc1ccccc1OCCn1ccnc1 | 8.9µM* | ? | 50µM* | 0 | 22 | -91%[57.1 µM]
Fc1ccc(C2=Nn3c(Cc4ccccc4)nnc3SC2)cc1 | 4% | 27% | 0% | 6 | 0 | -13%
COc1cccc(OC)c1NC(=O)c1ccc(-c2cc(Cl)ccc2Cl)o1 | / | / | / | -10 | -8 | /
COc1ccc(OC)c(S(=O)(=O)NCC(c2ccco2)S(=O)(=O)c2ccccc2)c1 (stereo unspecified) | -35% | 20% | -3% | 3 | -4 | -3%
C=CCN(C(=O)c1csnn1)C(C(=O)NC1CCCC1)c1ccc(F)cc1 (stereo unspecified) | -5% | 8% | 0% | 20 | 0 | -15%
COc1cc(NC(c2ccccc2)c2ccccc2)cc(OC)c1OC | 40µM* | -7% | 45µM* | -15 | -1 | -22%
COc1ccc(Nc2nc(-c3sc(C)nc3C)cs2)cc1 | / | ? | 50µM* | / | 0 | ?
CCOC(=O)C(NCCCO)c1ccccc1 (stereo unspecified) | 50µM* | ? | -22% | -13 | 3 | 2.5µM*
C#CCN1CCc2onc(-c3ccc(Br)cc3)c2C1=O | / | / | / | 12 | 6 | /
Cc1cccc(NC(=O)CSc2ncc3c(n2)-c2ccccc2N(Cc2ccc(F)cc2)S3(=O)=O)c1C | 0%[59 µM] | -5% | ? | / | / | -15%
CC(C)[C@H](NC(=O)N1CCn2c1nc1ccccc12)C(=O)NC1CCCCC1 | 6% | 60% | ? | -12 | 4 | -27%
CC(C)NC(=O)c1onc(CSc2ccc(Cl)cc2)c1C(=O)NC(C)C | 51%[59 µM] | 62% | 19% | 15 | 12 | 13%
Cc1ccc(Nc2nnns2)cc1 | 5.6µM* | ? | -37% | -2 | 12 | -23%
Cc1cccc(NNC(=O)c2c(F)cccc2Cl)c1 | 71µM* | 54% | -9% | / | 0 | -3%

Source: PubChem BioAssay (National Center for Advancing Translational Sciences (NCATS))
